Data published in ChEMBL document CHEMBL3988442, “University of Dundee, Small-Polar-MMV Screening Library” (2021).
Screen size: about 38,000 compounds; about 1,200 (3.2%) showed an effect of 50% or more. The median lay at about -58%. For the sample, strong results were picked, then their nearest neighbours and some compounds at random.

system: Plasmodium falciparum; assay: Calibr Malaria Delayed Death Assay SOP; assay type: functional, organism-based; parameters: scale not given: in the data most compounds retested in dose-response had high values; settings: concentration 4.99e-06 (unit not given; other assays of the set use mol/L)

| Compound | Percent Effect [%] |
| --- | --- |
| Cc1cccc(C(C(=O)NCC2(O)CCCCC2)N(C)C)c1 (stereo unspecified) | -49.85 |
| COc1ccccc1C(=O)N1CCCC1c1ncc2c(n1)CCNC2.Cl (stereo unspecified) | -133.7 |
| NC(=O)CN1CC2(CCC1=O)CCN(C(=O)c1ccccc1F)CC2 | -172.5 |
| Cc1cc(C(N)=O)c(N2C[C@@H](C)[C@@](C)(O)C2)nc1C | -47.89 |
| Cn1cc(C(=O)N2CCCC(CN3CCCC3=O)C2)cn1 (stereo unspecified) | -14.99 |
| COc1ccc(CCN2CCCC(CN(C)Cc3ccc(C)o3)C2)cc1 (stereo unspecified) | -48.89 |
| Cc1ccccc1N1CCN(c2nc(N(C)C)nc3c2CCNC3)CC1 | 36.34 |
| COc1cccc(CNC(C)c2ccc(-n3ccnc3)cc2)c1OC.Cl (stereo unspecified) | 16.61 |
| O[C@H]1[C@H](NCCSc2ccccn2)c2ccccc2C12CCNCC2 | 23.57 |
| Cc1cnc(N2C[C@H]3CCCC(N(C)Cc4ccccn4)[C@H]3C2)nc1.O=C(O)C(F)(F)F (stereo partly specified) | -10.03 |
| CCN1CC(c2ccccc2)CC2(CCN(Cc3ncc[nH]3)CC2)C1 (stereo unspecified) | 87.85 |
| CCN1CCN(c2ccc(F)cc2C(C)NCc2ccncc2)CC1 (stereo unspecified) | 71.8 |
| COCC1c2nnn(C)c2CCN1C(=O)Cc1ccccn1 (stereo unspecified) | -28.75 |
| Cc1ccc(S(=O)(=O)N2CCC(N3CCCCC3)CC2)cc1C | 64.64 |
| CCc1cnc(CN(C)C2CCN(CCCNS(C)(=O)=O)C2)o1 (stereo unspecified) | -33.46 |
| CS(=O)(=O)N1CCCC(Cc2cncc(Br)c2)CC1 (stereo unspecified) | -9.475 |
| CN1CCN(c2ccccc2CNC(=O)CSC(F)(F)F)CC1 | 67.15 |
| CC(=O)N1CCC(Oc2ccc(Cl)cc2C(=O)N2CCCO2)CC1 | -31.72 |
| O=C(O)C(F)(F)F.O=C(O)C(F)(F)F.O=C(O)C(F)(F)F.O=C(c1ccncc1)N1CCN(Cc2cccnc2)c2ncccc2C1 | -102.4 |
| c1ccc2sc(N3CCCN(c4ncnc5c4CCNC5)CC3)nc2c1 | 85.14 |
| CN(C)CCN1CCC(CNCc2c[nH]nc2C(C)(C)C)CC1 | -18.94 |
| CCc1cc(CNC(=O)N2Cc3ccccc3N(C)CC2C)on1 (stereo unspecified) | -73.36 |
| CN(Cc1ccncc1)C1COC2(CCN(Cc3ccccn3)CC2)C1.O=C(O)C(F)(F)F.O=C(O)C(F)(F)F.O=C(O)C(F)(F)F.O=C(O)C(F)(F)F (stereo unspecified) | -49.62 |

| Compound | Percent Effect [%] |
| --- | --- |
| CCN(Cc1ccc(S(C)(=O)=O)cc1)Cc1nc(COC)no1 | -129.1 |
| CCOC(=O)NC1CCCN(Cc2ccc(-n3cncn3)c(C)c2)C1 (stereo unspecified) | -7.286 |
| CN(C)CCN(C)C(=O)Cc1ccc2c(c1)OCCO2.O=C(O)CC(O)(CC(=O)O)C(=O)O | -18.25 |
| Cc1ccc(CN2Cc3nccn3CC(CN(C)C)C2)s1.O=C(O)C(F)(F)F.O=C(O)C(F)(F)F (stereo unspecified) | -55.03 |
| COCCCN(CCOC)C(=O)Nc1ccccc1Br | -3.396 |
| O=C(NCCCN1CCCC1=O)c1nc(-c2ccc3cc[nH]c3c2)no1 | -52.39 |
| O=C1CC(N2CCN(c3ccccc3O)CC2)C(=O)N1Cc1cccs1 (stereo unspecified) | -172.2 |
| Cc1cnn(C2CN(CC(O)c3ccccc3)C2)c1 (stereo unspecified) | 40.53 |
| CCn1ncnc1C(C)Nc1cc(C)c2ccc(SC)cc2n1 (stereo unspecified) | -98.68 |
| COc1ccc(Cl)cc1CN(C)C(=O)CN1C(=O)OC[C@@H]1C(C)C | -43.68 |
| O=C(O)C(F)(F)F.O=C(O)C(F)(F)F.O=C(c1ccnnc1)N1CCN(Cc2cccnc2)c2ncccc2C1 | -70.53 |
| Cn1cc(CN2CCn3cc(Cn4cccn4)nc3C2)cn1.O=C(O)C(F)(F)F | -116.7 |
| Cc1nn(C)c(C)c1-c1ccnc(N(C)Cc2nc(C(C)C)no2)n1 | 65.96 |
| CN(C)CCC(Nc1nc(N)nc2c1CCNCC2)c1ccccc1 (stereo unspecified) | -67.64 |
| CCc1cnc(CN(C(C)=O)C2CCN(CCc3ccccn3)C2)o1 (stereo unspecified) | -120.8 |
| Nc1nnc(SCc2cc(=O)n3c4c(sc3n2)CCCC4)s1 | -2.534 |
| Cc1ccnc(NC(=O)c2[nH]nc(C(C)C)c2Br)c1 | 72.66 |
| Cc1cccc(CN2CC3(CCN(S(=O)(=O)C4CC4)CC3)OCC2=O)n1.O=C(O)C(F)(F)F | -75.59 |
| CCC(=O)N1CCC2(CC1)CC(NC(=O)N(C)C)c1cc(C)ccc12 (stereo unspecified) | -96.24 |
| O=S(=O)(Cc1ccccc1F)Cc1nnnn1C1CC1 | -164.7 |
| O=C(NCCn1cccc1)c1c(O)cc(F)cc1F | -181.2 |
| CN1CCCc2c1nc1c(c2N)CCCC1.O=C(O)C(=O)O | 75.22 |
| Fc1cccc(N2CCCC3(CN(Cc4nccs4)CCO3)C2)c1.O=C(O)C(F)(F)F.O=C(O)C(F)(F)F (stereo unspecified) | -4.725 |

| Compound | Percent Effect [%] |
| --- | --- |
| CC(=O)N1CCC2(CC1)CN(C(=O)c1cccnc1)c1ccc(F)cc12.O=C(O)C(F)(F)F | -38.16 |
| Cn1ccnc1CN1CCC(c2ccnc(-c3cccc(O)c3)c2)C1 (stereo unspecified) | 27.57 |
| CN(CC1CCN(CCO)CC1)CC(O)c1ccc(F)c(F)c1 (stereo unspecified) | 76.36 |
| CS(=O)(=O)N1CCc2c(cccc2NC(=O)NC2CCCC2)C1 | -76.44 |
| Cc1c(C(=O)N(C)C)cccc1N(C)S(C)(=O)=O | -103.2 |
| CCCNS(=O)(=O)Cc1ccc(Br)cc1 | -18.14 |
| Cc1noc(C)c1CN1CC[C@H]2OCC[C@@]2(C(=O)NCC2CC2)C1.O=C(O)C(F)(F)F | -150.6 |
| CC(C#N)CSc1ccccc1NCC(=O)NC1CCCCC1 (stereo unspecified) | -62.9 |
| CSCCC(=O)NCc1cc2n(n1)CCCN(C1CCCCC1)C2 | -96.84 |
| CCn1nccc1CNC(=O)C1CCCCC1 | -119.3 |
| COCCNC(=O)N1CCSC2(CCCCC2)C1 | -161 |
| CN(C[C@@H]1CCC[C@@H]2CN(Cc3cccnc3)C[C@@H]21)C1CC1.O=C(O)C(F)(F)F.O=C(O)C(F)(F)F | 55.19 |
| CCc1nc2n(n1)CC(NCc1noc(-c3ccc(C)cc3)n1)CC2 (stereo unspecified) | -102.8 |
| COCCN1CCC2(CC1)CC(OCC1CC1)c1ccc(C)cc12 (stereo unspecified) | 40.12 |
| COc1ccc(CCNC(=O)NC2CCCC2)cc1OC | -80.35 |
| O=C(CN1CCC(c2nnc(C(F)(F)F)o2)CC1)Nc1cccc(Cl)c1 | -52.49 |
| Cc1ccoc1C(=O)N1CC[C@H]2[C@H](C[C@@H](CN3CCCC3)N2C)C1.O=C(O)C(F)(F)F.O=C(O)C(F)(F)F | -53.97 |
| CC(C)n1[nH]c(=O)c2c1NC(=O)CC2c1ccncc1 (stereo unspecified) | -11.96 |
| Cc1ccc(C(=O)Nc2nnc(C3CC3)s2)c(-n2cnnn2)c1C | -130.7 |
| Cn1cnc2c1CCN(Cc1ccc(Cl)c3cccnc13)C2 | -32.7 |
| COc1cc(CCC(=O)NC2CCCN(C)C2)ccc1OCC(F)(F)F (stereo unspecified) | 27.9 |
| CN1CCC(N(Cc2ccco2)S(=O)(=O)c2ccc(Cl)cc2)CC1 | 54.64 |
| Cc1cc(CN(C)c2nc(-c3ccco3)nc3c2CCN(C)CC3)on1 | -7.108 |

| Compound | Percent Effect [%] |
| --- | --- |
| Cc1cc(C)c(-n2cccn2)c(CN2CCOCC(CN(C)C)C2)c1 (stereo unspecified) | 34.59 |
| O=c1c(NCc2ccccn2)c(NCC(O)CN2CCOCC2)c1=O (stereo unspecified) | -115.3 |
| CC(=O)NCC(=O)N1CCC(C2CCN(Cc3ccc(Cl)cc3)C2)CC1 (stereo unspecified) | 1.574 |
| O=C(O)C(F)(F)F.c1cnc(N2CCC3(CCN(CC4CCOC4)CC3)C2)nc1 (stereo unspecified) | -17.94 |
| O=C(NCCN1CCC(c2cccs2)CC1)c1ccccc1C(F)(F)F | 31.51 |
| CN1CCC(C(=O)N2CCCN(c3cccnn3)CC2)C1 (stereo unspecified) | -4.513 |
| O=C(NCC(O)COc1ccc(C(F)(F)F)cc1)Nc1nncs1 (stereo unspecified) | -99.86 |
| OCCN1CCC(F)(F)C2(CCN(c3cccnc3)C2)C1 (stereo unspecified) | -53.32 |
| Cc1ccc(OCCNC(=O)C2CCOCC2)c(C)c1 | -53.04 |
| COCCCNC(=O)Cn1c(-c2cccc(Cl)c2)nc(C)cc1=O | -51.33 |
| CC/C=C(\C)CN1CCC(CNC(=O)c2ccc(=O)[nH]c2)CC1 | -93.37 |
| COCCN(Cc1nc2c(cnn2C)c(=O)[nH]1)C(C)c1ccccc1 (stereo unspecified) | -89.75 |
| CO[C@H]1CCN(Cc2cccs2)[C@@H]2CN(Cc3ccncc3)C[C@H]12.O=C(O)C(F)(F)F.O=C(O)C(F)(F)F.O=C(O)C(F)(F)F | 59.98 |
| CNC(=O)[C@@]12CCC3(CCNCC3)[C@@H]1CN(S(C)(=O)=O)C2 | -13.04 |
| O=C(c1cc(Cl)c2c(c1)OCO2)N1CCN(c2cnccn2)CC1 | -89.48 |
| CCC(=O)NCC(=O)NCC(C)(C)c1cccc(Br)c1 | 86.82 |
| O=C1CC(c2ccncc2)c2c(sc3c2CCCC3)N1 (stereo unspecified) | 55.71 |
| CCNC(=O)C1CCN(c2cc(-c3ccccc3)nc3ccnn23)C1 (stereo unspecified) | -30.81 |
| Cc1nc(N(C)C)nc(-c2cccc(-c3ccn(CCCF)n3)c2)c1C | -133.9 |
| Clc1snnc1CN(Cc1cccs1)C1CC1 | -103.1 |
| COc1cc(C2CC(=O)Nc3c2nc2n3CCCC2)ccc1O (stereo unspecified) | -30.17 |
| CN(C)C[C@@H]1CN(Cc2ccccc2C#N)C[C@@H]1CO | -49.24 |
